Assay results: the supplement of paper PMC12636033
± gives the standard deviation of the averaged measurements. In all, about 33,000 sequences were measured (“E-score (rank enrichment, -0.5 to 0.5)”: median about -0.0068, highest 2% from about 0.24 on). The sample as a whole holds a higher share of the highest values than the screen did.

These sequences were tested on muMax20 (Max(13-93) K31hArg/K57hArg, M65Nle) (assay: PBM 8-mer E-score (E-score (rank enrichment, -0.5 to 0.5)); higher = stronger preferential binding).
Procedure: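 Protein binding microarray (universal PBM chip covering all 10-mers in fixed probe flanks) with chemically synthesized human Max(13-93) bHLH-LZ analogs (not full-length Max) bearing noncanonical residues (hArg, Tha, Aib, Nle at 65) and aromatic Cys staples. Read-out per 8-mer (and its reverse complement): E-score (rank-based enrichment, -0.5 to 0.5) and Z-score of median probe intensity.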

| Sequence | PBM 8-mer E-score |
| --- | --- |
| ACGTGGAA | 0.195 ± 0.017 |
| AGGTGACG | -0.141 ± 0.091 |
| CTGTTACA | 0.0334 ± 0.0084 |
| ATCTAACA | 0.0591 ± 0.057 |
| GACCACAC | 0.0455 ± 0.029 |
| CAACAATC | 0.0661 ± 0.052 |
| ATAATATC | 0.257 ± 0.035 |
| GGCACGAC | 0.0476 ± 0.078 |
| TGTGAAAA | 0.289 ± 0.071 |
| AAACTTGC | 0.203 ± 0.058 |
| CTACATAG | 0.138 ± 0.14 |
| ATGTGTAC | 0.113 ± 0.057 |
| CAGCCGTA | -0.128 ± 0.029 |
| AATAAACC | 0.175 ± 0.022 |
| AGACCCCA | 0.177 ± 0.046 |
| TCTGACAA | -0.0236 ± 0.026 |
| CCCACGCG | 0.246 ± 0.025 |
| AGCCAATC | -0.047 ± 0.088 |
| CTGGACTC | -0.0856 ± 0.022 |
| AGACATAC | 0.0812 ± 0.086 |
| CATTAACA | 0.22 ± 0.1 |
| ATGCGATA | -0.0659 ± 0.018 |
| TCAAGAAA | 0.103 ± 0.021 |

| Sequence | PBM 8-mer E-score |
| --- | --- |
| CTTGAAAA | 0.117 ± 0.035 |
| CTTTATTC | 0.0219 ± 0.12 |
| ATACAAAC | 0.225 ± 0.037 |
| ACTACACA | 0.315 ± 0.053 |
| AATCACGA | 0.00734 ± 0.13 |
| CTCATGTA | 0.0357 ± 0.054 |
| CTAAAGTC | -0.208 ± 0.11 |
| CCGTGACG | -0.149 ± 0.01 |
| CCCTCATA | 0.135 ± 0.065 |
| AGCATTAG | 0.142 ± 0.042 |
| ATTAAACC | 0.164 ± 0.03 |
| AGTAGGAC | 0.103 ± 0.047 |
| AATCAACA | 0.256 ± 0.032 |
| ACTTCAAT | 0.173 ± 0.027 |
| AGACGTGA | 0.104 ± 0.027 |
| AATGAATC | -0.0408 ± 0.034 |
| CATGCATA | 0.19 ± 0.13 |
| CTGATGTA | -0.0502 ± 0.023 |
| CAAACGTC | 0.0182 ± 0.068 |
| ATGTGTGG | 0.104 ± 0.095 |
| GGCGGGGA | 0.245 ± 0.082 |
| AGGGCAAA | -0.0293 ± 0.034 |
| TATTACAA | 0.236 ± 0.041 |

| Sequence | PBM 8-mer E-score |
| --- | --- |
| AATACATA | 0.255 ± 0.074 |
| CATGGTAA | 0.297 ± 0.052 |
| AATGACAA | 0.241 ± 0.033 |
| TGTTATAA | 0.279 ± 0.056 |
| CAAGTATA | 0.187 ± 0.011 |
| ACTGCATG | -0.0337 ± 0.13 |
| CATGTTAC | 0.123 ± 0.025 |
| ATACATCA | 0.21 ± 0.061 |
| ACTTGATG | 0.0184 ± 0.013 |
| CGTATACA | 0.216 ± 0.049 |
| TGGAGACA | -0.0387 ± 0.082 |
| ACAACCCC | 0.0696 ± 0.03 |
| AAAATATA | 0.21 ± 0.055 |
| TCAATAAA | 0.114 ± 0.043 |
| TAGTATGA | 0.247 ± 0.067 |
| GCCAATTA | -0.00292 ± 0.022 |
| CATTCGGG | -0.0351 ± 0.075 |
| GAGTCGTA | 0.0328 ± 0.034 |
| CAGCAGGG | -0.114 ± 0.086 |
| CATATAGG | 0.147 ± 0.0067 |
| ACCTAGAT | -0.0454 ± 0.032 |
| ATTATGTA | 0.247 ± 0.0099 |
| ACTATGGC | -0.0571 ± 0.07 |

| Sequence | PBM 8-mer E-score |
| --- | --- |
| CTAATACA | 0.248 ± 0.047 |
| ACATGTGC | 0.265 ± 0.089 |
| AACGTGTA | 0.2 ± 0.026 |
| CATGTTTA | 0.249 ± 0.0042 |
| TAAATCAA | 0.261 ± 0.01 |
| TAATACTA | 0.252 ± 0.0039 |
| AAACGGAA | -0.0336 ± 0.073 |
| AATCTTTG | 0.0923 ± 0.013 |
| GGACAGCC | -0.155 ± 0.053 |
| CAATCGCG | -0.0427 ± 0.086 |
| AACAATAA | 0.247 ± 0.0054 |
| AAGACACT | 0.186 ± 0.0044 |
| TCATCTCA | -0.000685 ± 0.13 |
| CTGGGAGC | -0.247 ± 0.043 |
| TACTTCTA | 0.272 ± 0.091 |
| TGTTAAAA | 0.154 ± 0.061 |
| CTATAAGA | 0.0354 ± 0.00038 |
| GACGCGTA | 0.0707 ± 0.061 |
| CACGAGCA | -0.159 ± 0.013 |
| CAGCGCAC | -0.171 ± 0.087 |
| AGAATGTA | 0.159 ± 0.034 |
| ACACGTCT | 0.0471 ± 0.065 |
| AAGAAAGA | -0.00904 ± 0.054 |

| Sequence | PBM 8-mer E-score |
| --- | --- |
| AACAACAT | 0.168 ± 0.037 |
| CCAGGAAC | -0.286 ± 0.11 |
| CGTGCTAA | -0.0595 ± 0.097 |
| CTGTTTGA | 0.143 ± 0.011 |
| GTAACACA | 0.26 ± 0.11 |
| AATGCGTA | 0.0783 ± 0.035 |
| CTGTAGAA | 0.031 ± 0.018 |
| ATCTAGTA | -0.00587 ± 0.017 |
| GTAATAAA | 0.154 ± 0.041 |
| ATAGCAAC | 0.0478 ± 0.052 |
| AGCTTGGG | -0.0797 ± 0.022 |
| AGTAACAT | 0.289 ± 0.038 |
| ACGGTGCG | -0.17 ± 0.023 |
| CTCAGTGC | -0.224 ± 0.0089 |
| ATAGCAAT | 0.1707 ± 0.0013 |
| ATAATATG | 0.169 ± 0.035 |
| ATTATTTA | 0.256 ± 0.072 |
| TAAGCTGA | 0.0855 ± 0.056 |
| TGCATTAA | 0.277 ± 0.062 |
